Growth data for 15 molecules are collected here from PubChem BioAssay (NCI).

Each structure is given as a SMILES string. The panel holds about 83,000 compounds, 20% with a hit somewhere; the sample as a whole holds those more often.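 Each cell line was grown in a 96-well plate and treated with one concentration of compound for 48 hours. Values below 10 were considered active.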 A number with no mark means an inactive call. Activity calls are given as the source filed them.

Holding throughout (assay): NCI-60 one-dose screen, 48 h (100 = growth as untreated, 0 = no growth, -100 = all killed)
What all share (conditions): 10 µM unless noted

In assay [1] the test system is NCI-H23 lung.
In assay [2] the test system is NCI-H226 lung.
The test system of assay [3] is NCI-H322M lung.
For assay [4], the system named is HOP-62 NSCLC.
The subject of assay [5] is NCI-H460 lung.
In assay [6] the test system is HOP-92 NSCLC.
In assay [7] the test system is NCI-H522 lung.
In assay [8] the test system is A549/ATCC NSCLC.
Assay [9] deals with 786-0 renal.
Assay [10] has as its system COLO 205 colon.
Assay [11] deals with DU-145 prostate.
Assay [12] concerns K-562 leukemia.
The test system of assay [13] is MALME-3M melanoma.
The test system of assay [14] is MDA-MB-231 breast.
Assay [15] concerns RXF 393 renal.
The subject of assay [16] is SF-268 CNS.
Assay [17] deals with SF-295 CNS.
Assay [18] deals with SF-539 CNS.
Assay [19] has as its system UACC-257 melanoma.
For assay [20], the system named is M14 melanoma.

As to `Cc1ccc(-c2csc(/N=C3\C(=O)Nc4ccccc43)n2)cc1`, the growth in assay [1] is 23.5%; in assay [2], 62.1%; in [3], 47.1%; in assay [4], 25.3%; in assay [5], 8.52% (active); in assay [6] it was -16.1% (active). Besides, the growth is -57.6% (active) in assay [7]; 23% in assay [8]; 14.7% in assay [9]; -15.6% (active) in assay [10]; 42.2% in assay [11]; 1.43% (active) in [12]. Also, the growth is -3.69% (active) in assay [13]; 11.2% in [14]; -4.86% (active) in [15]; 33% in [16]; 13.9% in [17]; 20.3% in assay [18]. Besides, the figures for the growth in assay [19] and in assay [20] were 11.9% and 13.4%, respectively.
With `Cc1cc(C(=O)Nc2ncnc3nc[nH]c23)no1`, the growth in assay [1] was 101%; in assay [2], 92.3%; in [3] it was 90.6%; in [4] it was 92.6%; in [5], 106%; in assay [6], 102%. The growth is 94.3% in assay [7]; 100% in [8]; 103% in assay [9]; 104% in assay [10]; 108% in assay [11]; 87% in assay [12]. For the same molecule, the growth in [13] was 105%; in assay [14] it was 105%; in assay [15], 107%; in [16] it was 99.7%; in assay [17] it was 99.3%; in assay [18] it was 96.9%. Further, the figures for the growth in [19] and in assay [20] were 112% and 99%, respectively.
In the case of `[2H]C1([2H])NC([2H])([2H])C([2H])([2H])N(c2ccc(Nc3ncc4cc(C(=O)N(C)C)n(C5CCCC5)c4n3)nc2)C1([2H])[2H]`, the growth in assay [1] is 69.9%; in assay [2] it was 71.2%; in assay [3], 78.7%; in assay [4], 60.3%; in assay [5], 62.7%; in assay [6], 76.1%. Moreover, the growth was 82.7% in [7]; 51.5% in assay [8]; 61.1% in assay [9]; 38.3% in [10]; 99.7% in [11]; 64.6% in assay [12]. In addition, the growth was 58.4% in assay [13]; 64.9% in assay [14]; 82.4% in assay [15]; 77.4% in [16]; 72.7% in assay [17]; 86.5% in assay [18]. Also, the growth in assay [19] is 61.1%; in assay [20] it was 75.2%.
With `[O-][n+]1ccccc1CCN(O)CCc1cccc[n+]1[O-]`, the growth is 97.1% in assay [1]; 85.7% in assay [2]; 96.5% in assay [3]; 94.1% in assay [4]; 115% in assay [5]; 86.8% in assay [6]. In addition, the growth was 81.5% in assay [7]; 101% in [8]; 101% in [9]; 104% in assay [10]; 111% in assay [11]; 106% in assay [12]. Moreover, the growth is 99.5% in [13]; 97.8% in [14]; 113% in assay [15]; 101% in assay [16]; 103% in assay [17]; 87% in assay [18]. For the same molecule, the growth in assay [19] was 106%; in assay [20], 94.5%.
Turning to `O=C(Nc1ccc(Nc2ncccn2)cc1)NC1C=c2ccccc2=CC1` (stereo not given), the growth in assay [1] was 104%; in [2], 96.7%; in assay [3], 111%; in assay [4], 113%; in assay [5], 104%; in assay [6], 110%. For the same molecule, the growth in assay [7] was 99.3%; in assay [8], 93.1%; in assay [9], 104%; in [10], 123%; in assay [11] it was 109%; in assay [12], 89.1%. For the same molecule, the growth in assay [13] is 114%; in assay [14] it was 91.3%; in assay [15] it was 89.9%; in [16], 98.5%; in assay [17], 100%; in [18], 100%. Moreover, the values for the growth in assay [19] and in assay [20] were 94.9% and 111%, respectively.
As for `N#Cc1ccc(-c2ccc3c(c2)NC(=O)/C3=C\c2ccc[nH]2)cc1`, the growth in assay [1] is 36.4%; in [2], 58.1%; in assay [3], 70%; in assay [4], 84.4%; in [5], 76.2%; in assay [6], 36.4%. For the same molecule, the growth in assay [7] was 81.8%; in assay [8] it was 104%; in [9], 105%; in [10], 93.9%; in [11], 106%; in assay [12], 105%. The growth is 98% in assay [13]; 45.9% in assay [14]; 67.3% in assay [15]; 96.6% in [16]; 95.7% in assay [17]; 101% in assay [18]. Moreover, the figures for the growth in assay [19] and in assay [20] were 112% and 102%, respectively.
As to `N#CC1=C(N)Oc2c(ccc3ccccc23)C1c1ccc([N+](=O)[O-])cc1` (stereo not given), the growth is 79.1% in assay [1]; 66.7% in assay [2]; 95.2% in assay [3]; 73.3% in assay [4]; 69.8% in assay [5]; 93.4% in [6]. In addition, the growth in assay [7] is 57.5%; in assay [8] it was 73%; in [9] it was 102%; in [10] it was 105%; in assay [11], 89.6%; in assay [12], 21.4%. Also, the growth in [13] was 84.3%; in [14], 61.4%; in assay [15] it was 101%; in [16] it was 79.6%; in assay [17], 75.6%; in [18], 87.8%. For the same molecule, the growth in assay [19] was 94.7%; in assay [20], 67.8%.
Take `COc1cc2nc(-c3ccc(C(F)(F)F)cc3)cc(OCCCN3CCCCC3)c2cc1OC`: the growth in [1] is 57.9%; in [2], -11.8% (active); in assay [3] it was 62.3%; in assay [4] it was 57.6%; in [5], 17.7%; in [6] it was 27.9%. Besides, the growth in assay [7] is 33.6%; in assay [8], 44.4%; in assay [9] it was 48.4%; in assay [10], 11.6%; in assay [11], 45.3%; in assay [12] it was 12.8%. The growth in [13] is 39.9%; in assay [14], 27.7%; in [15] it was 26.9%; in assay [16], 50.6%; in assay [17], -46.8% (active); in [18], 46.1%. Moreover, the growth in assay [19] was 10.1%; in assay [20] it was -19.2% (active).
Consider `OC(c1ccccc1)c1ccccn1` (stereo not given), for which the growth in [1] is 107%; in assay [2] it was 97.8%; in [3], 102%; in [4] it was 104%; in [5], 107%; in assay [6], 94.4%. The growth in assay [7] is 84.6%; in [8], 77.1%; in [9], 97.2%; in [10], 108%; in assay [11], 110%; in assay [12] it was 94.3%. Also, the growth in assay [13] was 113%; in assay [14], 105%; in assay [15] it was 104%; in assay [16] it was 102%; in assay [17] it was 101%; in assay [18], 97.7%. The growth in [19] is 90.5%; in [20] it was 96.1%.
As to `CC(C)Cc1ccc(C(C)C(=O)NCc2c[nH]c3ccc(Cl)cc23)cc1` (stereo not given), the growth is 98% in assay [1]; 92.3% in assay [2]; 99.7% in assay [3]; 99.7% in [4]; 99.7% in assay [5]; 79.8% in [6]. Besides, the growth in assay [7] was 87.2%; in assay [8] it was 89%; in assay [9] it was 95.8%; in [10], 107%; in assay [11], 103%; in assay [12], 71.3%. Also, the growth in [13] is 98.8%; in assay [14], 82.2%; in [15], 87.8%; in assay [16], 89.3%; in assay [17] it was 88.3%; in assay [18] it was 100%. For the same molecule, the growth in assay [19] was 99.4%; in [20], 92.4%.
For the molecule `O=C(NNc1nc(Cl)nc(N2CCN(C(c3ccccc3)c3ccccc3)CC2)n1)c1ccccc1`, the growth is -9.53% (active) in assay [1]; 48% in assay [2]; 32% in [3]; 47.6% in assay [4]; 86.3% in assay [5]; 52.2% in assay [6]. The growth was -68.3% (active) in [7]; 98.7% in [8]; 70.5% in [9]; 24.1% in assay [10]; 46.6% in assay [11]; -38.8% (active) in [12]. Moreover, the growth in assay [13] was -14.4% (active); in assay [14], -54.3% (active); in assay [15] it was -47.1% (active); in assay [16] it was 63.1%; in assay [17], 92.3%; in assay [18] it was -33% (active). In addition, the growth in [19] was -1.56% (active); in assay [20], 10.5%.
As to `CCCC/C(=N\N=C(N)N)c1ccc(F)cc1`, the growth in [1] was 34.9%; in assay [2], 31.6%; in [3] it was 61.5%; in assay [4] it was 27.9%; in assay [5], 16.2%; in [6], 31.4%. The growth in [7] is 10.2%; in assay [8], 31.8%; in assay [9], 26.8%; in [10], 8.47% (active); in [11] it was 44.1%; in [12], 10.4%. Moreover, the growth in assay [13] is 40.6%; in [14] it was 59.3%; in assay [15] it was -5.71% (active); in assay [16], 45.2%; in assay [17], 18.4%; in assay [18] it was 11.7%. Besides, the growth in assay [19] was 44.1%; in [20], 13.7%.
Regarding `O=C1Nc2ccccc2/C1=N/c1nc(-c2ccc(Cl)cc2)cs1`, the growth was 75% in assay [1]; 64.2% in [2]; 92.6% in assay [3]; 56% in assay [4]; 67.7% in assay [5]; 51.5% in [6]. The growth in assay [7] is 50.1%; in [8], 49.4%; in [9] it was 75.6%; in [10] it was 63.8%; in assay [11], 75.3%; in [12] it was 48.5%. Also, the growth in assay [13] was 81.4%; in assay [14] it was 67.8%; in assay [15] it was 64.7%; in assay [16], 54.1%; in assay [17] it was 81.5%; in [18], 84.5%. Besides, the growth in assay [19] was 48.9%; in assay [20] it was 67.8%.
For the molecule `O=C1CCCN1c1cccc2cccnc12`, the growth in assay [1] was 92.9%; in [2], 98.8%; in assay [3], 102%; in assay [4], 94.4%; in assay [5], 102%; in assay [6], 103%. Moreover, the growth is 96% in assay [7]; 99% in [8]; 97.5% in assay [9]; 108% in assay [10]; 111% in assay [11]; 96.4% in [12]. Besides, the growth is 109% in assay [13]; 99% in assay [14]; 102% in [15]; 97.9% in assay [16]; 102% in assay [17]; 98.9% in assay [18]. Besides, the growth was 102% in [19] and 103% in assay [20].
For the molecule `CC(=O)c1cc2c(N)c(C(=O)Nc3cncc4ccccc34)sc2nc1C`, the growth in assay [1] is 101%; in assay [2], 105%; in assay [3], 113%; in assay [4] it was 93.5%; in assay [5], 110%; in assay [6], 98.6%. For the same molecule, the growth in assay [7] was 92.1%; in [8] it was 106%; in assay [9], 98.4%; in [10], 121%; in assay [11], 115%; in [12], 81.7%. The growth in assay [13] was 112%; in assay [14], 86.2%; in assay [15] it was 100%; in assay [16], 105%; in assay [17], 97.2%; in [18], 98.3%. The growth in [19] was 104%; in assay [20], 94%.
